The whole screen tested about 2,400 compounds, of which about 25 (1%) were called active.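 How the source made its calls: active means replicate-average signal at least 3 plate SD below neutral wells, shown as high inhibition, flagging enzyme-inhibiting false positives; inactive means the rest.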 These entries were drawn from the full list.
Each compound was assayed on Beta-galactosidase (Escherichia coli), counter-screen for EBI2 antagonists (assay: inhibitors of purified bacterial beta-gal – biochemical, luminescence, single concentration, counter-screen for EBI2 antagonist project, confirmation (AID 652176;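 further: 0% = DMSO wells with enzyme and 100% = wells lacking enzyme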)). Conditions: luminescent Galacton Star, 15 min, at 5 µM, stronger effect = higher value.
In the case of `N#CC(=C1CCCC1)c1nc(-c2ccc(Cl)cc2)cs1`, the inhibition is reported as -15.6% (inactive).
In the case of `CCOC(=O)C1CCN(C(=O)COc2cc(C)c(Br)c(C)c2)CC1`, the inhibition is reported as 2.96% (inactive).
`CC1(Cc2ccccc2C#N)C(=O)Nc2ccc(-c3ccc4[nH]ccc4c3)cc21` (configuration not stated) was tested, and the inhibition was -12.8% (inactive).
`Cc1ccc2oc(=O)c3cnn(CC(=O)N4CCCCCC4)c3c2c1` was tested, and the inhibition was 6.6% (inactive).
`COc1ccc2cc(C3=CC(=O)C[C@H](c4ccc5c(c4)OCO5)C3)ccc2c1` was tested, and the inhibition was -16.2% (inactive).
With `N#Cc1ccc(C2=CC(=O)C[C@H](c3ccc(Cl)cc3)C2)cc1` the inhibition was 9% (inactive).
For `Cc1ccc(S(=O)(=O)N2CCN(CC(=O)N/N=C/c3ccc(Br)s3)CC2)cc1`, the inhibition was 3.3% (inactive).
`Cc1cc(C)c2c(=O)n3c(nc2c1)C(CC(C)C)NC(=O)c1cc2ccccc2cc1-3` (configuration not stated) was tested, and the inhibition was 7.36% (inactive).
`Cc1nc(-c2ccccc2)sc1C(=O)/C=C/c1ccccc1` was tested, and the inhibition was 12% (inactive).
For `CC(=O)c1nn(-c2ccc(C)cc2)cc1C(=O)c1cccc(Br)c1`, the inhibition was -0.17% (inactive).
In the case of `Cc1cccc(NC(=O)CN2CCN(C(=O)C3CCN(C(=O)/C=C/c4ccccc4)CC3)CC2)c1C`, the inhibition is reported as -13.5% (inactive).
In the case of `CCN(CC(=O)NCc1cccs1)C(=O)/C=C/c1ccc(C)cc1`, the inhibition is reported as 1.05% (inactive).
For `O=C(NCCNc1ccc([N+](=O)[O-])cc1)c1cccc2c(Br)cccc12`, the inhibition was 3.17% (inactive).
In the case of `CCOc1ccc(CN(Cc2ccco2)S(=O)(=O)c2ccc(-n3cnnn3)c(OC)c2)cc1`, the inhibition is reported as 4.57% (inactive).
With `COc1ccc(-c2nc(N)ncc2-c2ccc(Cl)cc2)c(O)c1` the inhibition was 5.17% (inactive).
In the case of `COc1ccc(-n2c(Cc3cccn3C)nnc2SCC(=O)Nc2cc(C)cc(C)c2)cc1`, the inhibition is reported as 5.9% (inactive).
For `COc1ccc(-c2cc(C3CCN(c4ncccc4[N+](=O)[O-])CC3)[nH]n2)cc1`, the inhibition was 12% (inactive).
With `Cc1ccc(OCCNC(=O)CCNS(=O)(=O)c2ccc(Br)cc2)cc1` the inhibition was -13% (inactive).
`Cc1cs/c(=N\N=C\c2ccc(O)cc2)n1Cc1ccco1` was tested, and the inhibition was 10% (inactive).
With `CCOC(=O)N1CCN(C(=O)CSc2ccc(Cl)cc2)CC1` the inhibition was 5.7% (inactive).
For `COc1ccc(C(=O)/C=C/c2ccc(OC3CSC3)cc2)cc1`, the inhibition was 4.77% (inactive).
With `CCCCC(=O)N(C)c1c(CC)nc2c(OCc3ccc(Cl)cc3Cl)cccn12` the inhibition was -8.17% (inactive).
In the case of `Cc1ccc(-n2ncc3c(=O)n(-c4ccc(C)c(C)c4)c(-c4ccco4)nc32)cc1`, the inhibition is reported as -11.1% (inactive).
In the case of `CCOc1ccc(CCN2C(=S)N([C@@H](CC(C)C)CN3CCC[C@@H]3CN3C(=S)NC[C@@H]3Cc3ccc(O)cc3)C[C@@H]2Cc2ccc(O)cc2)cc1`, the inhibition is reported as -18.9% (inactive).
For `Fc1ccccc1/C=N/Nc1cc(N2CCCCC2)ncn1`, the inhibition was -5.12% (inactive).
For `COc1ccc(C(c2nnnn2C2CCCC2)N2CCN(C/C=C/c3ccccc3)CC2)cc1` (configuration not stated), the inhibition was -12.2% (inactive).
For `COc1ccc(OCC(=O)N2CCN(C(=O)c3cccs3)CC2)cc1`, the inhibition was 8.51% (inactive).
With `COc1ccccc1N1CCN(C(=O)c2cc(=O)c3cc(C)ccc3o2)CC1` the inhibition was 2.71% (inactive).
With `O=C(NCc1ccc(Cl)cc1)C1CCN(S(=O)(=O)c2cccs2)CC1` the inhibition was 1.5% (inactive).
For `O=C(COc1ccc2ccccc2c1)N1CCN(C(=O)c2cccs2)CC1`, the inhibition was 6.4% (inactive).
`O=C(NNC(=O)c1ccc2ccccc2c1)c1ccc(Cl)cc1` was tested, and the inhibition was 7.62% (inactive).
With `Cc1cc(C)cc(Oc2nc3c(C)cccn3c(=O)c2/C=C(\C#N)C(=O)NC2CCS(=O)(=O)C2)c1` (configuration not stated) the inhibition was -6.32% (inactive).
For `N#Cc1ccc(C(c2nnnn2CCc2ccccc2)N2CCCCCC2)cc1` (configuration not stated), the inhibition was 7.67% (inactive).
For `COc1ccc(/C=N/N=C/c2c[nH]c(=O)c(C#N)c2Nc2ccccc2)cc1`, the inhibition was -8.65% (inactive).
For `O=C(CCNS(=O)(=O)c1ccccc1)NCCSc1ccc(Br)cc1`, the inhibition was -8.38% (inactive).
In the case of `Cc1cccc(N2CCN(C(=O)c3cc4c(=O)[nH]c5ccccc5c4n3C)CC2)c1C`, the inhibition is reported as 5.01% (inactive).
For `COc1ccc(-c2cc(NC=O)c3ncc(-c4cccc(C(=O)N(C)C)c4)n3c2)c(OC)c1`, the inhibition was -10.8% (inactive).
With `O=C(COc1ccc2c(c1)CCC2)N1CCN(c2ccc(F)cc2)CC1` the inhibition was -10.9% (inactive).
With `CCN1CCN(C(=O)CSc2ccc(C)cc2)CC1` the inhibition was -12.6% (inactive).
In the case of `CCCC1CCC(=NNC(=S)NCCc2ccccc2)CC1` (configuration not stated), the inhibition is reported as -11.9% (inactive).
For `O=C(C(c1ccccc1)c1ccccc1)N1CCN(CC(O)COc2ccccc2)CC1` (configuration not stated), the inhibition was -10% (inactive).
With `O=C(Nc1ccc(S(=O)(=O)N2CCCCC2)cc1)C1CC(=O)N(c2ccc(F)cc2)C1` (configuration not stated) the inhibition was 10.2% (inactive).
In the case of `O=C(/C=C/c1ccc(Cl)cc1)N1CCN(c2ccccc2[N+](=O)[O-])CC1`, the inhibition is reported as 3.83% (inactive).
For `O=c1[nH]c(CN2CCN(S(=O)(=O)c3ccc4c(c3)OCCO4)CC2)nc2sc3c(c12)CCCC3`, the inhibition was 5.78% (inactive).
In the case of `CCCCN=C1C([N+](=O)[O-])=CC=C2C1=NC1(CCCCC1)N2O`, the inhibition is reported as -14.2% (inactive).
In the case of `Cc1ccc(-c2nn(-c3ccccc3)cc2/C=C/C(=O)Nc2cccc(S(N)(=O)=O)c2)cc1`, the inhibition is reported as 7.52% (inactive).
With `O=C(c1cc(=O)c2ccccc2o1)N1CCN(c2ccccc2)CC1` the inhibition was 2.55% (inactive).
In the case of `CN(Cc1ccc(F)cc1)C(=O)COc1ccc2ccccc2c1`, the inhibition is reported as 3.08% (inactive).
With `CCC(C)(C)NC(=O)c1cc([N+](=O)[O-])ccc1N1CCCCC1` the inhibition was -7.53% (inactive).
`CN1CCc2ccccc2C1Cc1ccccc1NC(=O)c1sc2ccccc2c1Cl` (configuration not stated) was tested, and the inhibition was -9.49% (inactive).
`COc1ccc(NC(=O)N2CCC(Cc3ccccc3)CC2)cc1` was tested, and the inhibition was -4.45% (inactive).
In the case of `O=C(NCc1ccc(Cl)cc1)c1cc(=O)nc2sc(-c3ccccc3)nn12`, the inhibition is reported as 2.99% (inactive).
In the case of `CCC1Nc2ncnc(N3CCN(c4ccccc4)CC3)c2N(Cc2ccc(Cl)cc2)C1=O` (configuration not stated), the inhibition is reported as 69% (active).
For `O=C(Nc1ncc2c(n1)CC(c1ccco1)CC2=O)c1ccc(Cl)cc1` (configuration not stated), the inhibition was 8.95% (inactive).
With `Cc1ccc(S(=O)(=O)N2CCN(C(=O)CSc3cc(C)ccc3C)CC2)c(C)c1` the inhibition was 2.31% (inactive).
`CCC(c1nnc(SCC(=O)NNC(=O)c2ccccc2)n1Cc1ccccc1)N(C)C` (configuration not stated) was tested, and the inhibition was -17.6% (inactive).
With `Cc1ccc(SCC(=O)N2CCN(c3ccc(F)cc3)CC2)cc1` the inhibition was 1.65% (inactive).
For `O=C(CCc1ccccc1)NNC(=O)COc1ccc(Cl)cc1`, the inhibition was 4.21% (inactive).
With `Cc1ccc(OCC(=O)N2CCN(C(=O)c3cccnc3)CC2)cc1` the inhibition was -9.4% (inactive).
For `COc1ccc(/C=C/C(=O)c2ccc(OC)cc2O)cc1`, the inhibition was -7.89% (inactive).
For `c1ccc(C(c2ccccc2)N2CCN(Cc3nnnn3C3CCCCC3)CC2)cc1`, the inhibition was 9.44% (inactive).
In the case of `COc1cccc(NC(=O)Cn2c3ccccc3c3nc4n(c(=O)c32)CCS4)c1`, the inhibition is reported as -5.55% (inactive).
`CC(=O)/C(=N\Nc1ccc(Cl)cc1Cl)Sc1cccc2cccnc12` was tested, and the inhibition was -5.07% (inactive).
In the case of `O=C(COc1ccc(Cl)cc1)N1CCN(c2cccc(C(F)(F)F)c2)CC1`, the inhibition is reported as 4.01% (inactive).
For `COc1ccc(OCC(=O)N2CCN(C(=O)COc3ccccc3)CC2)cc1`, the inhibition was -7.53% (inactive).
For `CCOc1ccc(C(C)=O)cc1COC(=O)c1cnc(Cl)c(Cl)c1`, the inhibition was -6.96% (inactive).
For `O=C(c1cc2ccccc2o1)N1CCN(S(=O)(=O)c2ccc(Cl)s2)CC1`, the inhibition was 3.41% (inactive).
With `COc1ccccc1CCNC(=O)C1CCN(C(=O)/C=C/c2ccccc2)CC1` the inhibition was 6.37% (inactive).
In the case of `Cc1ccc(OCC(=O)N2CCN(S(=O)(=O)c3ccc(Cl)s3)CC2)cc1C`, the inhibition is reported as 0.1% (inactive).
`Cc1cc(OCCOc2cccc3cccnc23)c(C)cc1Cl` was tested, and the inhibition was 4.27% (inactive).
With `O=C(c1cc2ccccc2s1)N1CCN(c2ccccn2)CC1` the inhibition was -19.7% (inactive).
`Cc1cc(Cl)c2oc(C(=O)N3CCC(O)(c4ccccc4)CC3)c(C)c2c1` was tested, and the inhibition was -14% (inactive).
With `Cc1cccc(N=C2NC(=O)/C(=C/c3cn(C)c4ccccc34)S2)c1` the inhibition was 8.09% (inactive).
In the case of `COc1ccc(-c2cn(-c3ccc(OC)cc3)c(=S)[nH]2)cc1`, the inhibition is reported as 3.97% (inactive).
With `COc1cccc(-c2cc(C(=O)N3CCN(c4ccccc4OC)CC3)no2)c1` the inhibition was 5.78% (inactive).
`Cc1cc(OCC(=O)N2CCN(c3ncccn3)CC2)ccc1Cl` was tested, and the inhibition was 2.13% (inactive).
With `O=C(COc1ccc(Cl)cc1)N1CCN(S(=O)(=O)c2ccc(Cl)cc2)CC1` the inhibition was 6% (inactive).
`O=C(CC(c1ccccc1)c1ccccc1)NCC(O)c1ccc([N+](=O)[O-])cc1` (configuration not stated) was tested, and the inhibition was -11% (inactive).
For `O=C(NCCCc1ccccc1)C1CCC(=O)N(CCc2ccc(Cl)cc2)C1` (configuration not stated), the inhibition was 1.78% (inactive).
`Cc1cccc(OCC(O)CN2CCN(S(=O)(=O)c3ccc(C)cc3C)CC2)c1` (configuration not stated) was tested, and the inhibition was -7.67% (inactive).
`O=C(/C=C/c1cccc([N+](=O)[O-])c1)N1CCN(Cc2ccccc2)CC1` was tested, and the inhibition was -5.48% (inactive).
For `COc1ccc(C(C(=O)NC2CCCCC2)N(C(=O)c2snc(C(N)=O)c2N)c2ccccc2OC)cc1` (configuration not stated), the inhibition was 1.73% (inactive).
With `CC(C)Cn1c(N2CCN(C(=O)/C=C/c3ccccc3)CC2)nc2ccccc21` the inhibition was -6.12% (inactive).
`COc1ccc(N(CC(=O)Nc2cc(OC)ccc2OC)S(=O)(=O)c2c(C)noc2C)cc1` was tested, and the inhibition was 6.51% (inactive).
`O=C(/C=C/c1cccc(C(F)(F)F)c1)N1CCN(c2ccccn2)CC1` was tested, and the inhibition was -8.93% (inactive).
For `COc1ccc(CNC(=O)CN(c2ccc(OC)c(Cl)c2)S(=O)(=O)c2ccc(C)cc2)cc1`, the inhibition was -10.2% (inactive).
With `COc1cccc(NC(=O)Cn2c3ccc(F)cc3c3nc4n(c(=O)c32)CCS4)c1` the inhibition was 1.47% (inactive).
